Measured values: the supplement of paper PMC12350171
Counter-ions that a name gives are not always drawn.

Experiments:
Settings in all cases: 20 µM
[1] = test system: Salmonella enterica typhimurium; test: growth AUC normalised to DMSO control (fraction of control); higher = less growth inhibition, active = hit call of the paper
How it was run: (§1)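 Pathogens passaged twice anaerobically were inoculated at a starting OD578 of 0.01 into pre-reduced mGAM plates with drug at 20 μM and 1% DMSO, sealed with breathable membranes. Haemophilus parainfluenzae medium was supplemented with hemin and NAD. OD578 was read hourly for 24 h, with three biological replicates. Growth-curve AUC was computed by the trapezoidal rule up to the exponential-to-stationary transition and normalised to DMSO controls on the same plate.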

[2] = test system: Shigella flexneri; test: as above
How it was run: as §1

[3] = test system: Vibrio cholerae; test: as above
How it was run: as §1

[4] = test system: Yersinia pseudotuberculosis; test: as above
How it was run: as §1

[5] = test system: P. vulgatus RND KO; test: growth AUC normalised to DMSO control (median) (fraction of control); higher = less growth inhibition, active = hit call of the paper
How it was run: (§2)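 Each strain went through two overnight passages under anaerobic conditions before growth in mGAM in 96-well plates, starting at OD578 0.01, with each compound from the approved-drug library at 20 μM and 1% DMSO. Inside an anaerobic incubator, OD578 was recorded every hour for 24 h. Growth curves were cut off at entry into stationary phase, and the area under the curve was calculated by the trapezoidal rule and normalised to vehicle wells on the same plate. Reported values are medians of three biological replicates.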

[6] = test system: P. vulgatus WT; test: as above
How it was run: as §2

[7] = test system: S. enterica typhimurium WT; test: as above
How it was run: as §2

[8] = test system: S. enterica typhimurium tolC KO; test: as above
How it was run: as §2

Measured: growth AUC normalised to DMSO control
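For growth AUC normalised to DMSO control (median) in this document: active when median AUC fell below 0.1.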

C=CCSCC1Nc2cc(Cl)c(S(N)(=O)=O)cc2S(=O)(=O)N1 (configuration not stated) [Althiazide]
inactive: [1] 1.04 | [2] 1.08 | [3] 1.03 | [4] 0.985 | [5] 1.04 | [6] 1.08 | [7] 1.01 | [8] 1.01

NC[C@@H]1O[C@H](O[C@H]2[C@@H](O)[C@H](O[C@@H]3[C@@H](O)[C@H](N)C[C@H](N)[C@H]3O[C@H]3O[C@H](CO)[C@@H](O)[C@H](O)[C@H]3N)O[C@@H]2CO)[C@H](N)[C@@H](O)[C@@H]1O [Paromomycin sulfate]
inactive: [1] 1.01 | [2] 0.993 | [3] 1.01 | [4] 0.997 | [5] 1 | [6] 0.991 | [7] 1 | [8] 1

CC(C)(C)NC[C@H](O)COc1cccc2c1CCCC2=O [(-) Levobunolol hydrochloride]
inactive: [1] 0.994 | [2] 0.936 | [3] 0.973 | [4] 0.989 | [5] 0.982 | [6] 0.981 | [7] 0.995 | [8] 0.997

C[C@@H]1C[C@H]2[C@@H]3C[C@H](F)C4=CC(=O)C=C[C@]4(C)[C@@]3(F)[C@@H](O)C[C@]2(C)[C@@]1(O)C(=O)CO [Flumethasone]
inactive: [1] 0.995 | [2] 0.994 | [3] 0.997 | [4] 0.993 | [5] 1.01 | [6] 1.02 | [7] 0.997 | [8] 1.01

CC(C)(C)NCC(O)COc1cccc2c1CC(O)C(O)C2 (configuration not stated) [Nadolol]
inactive: [1] 0.99 | [2] 0.999 | [3] 1 | [4] 1 | [5] 1.02 | [6] 1.01 | [7] 1 | [8] 1

CCN(CC)CCOC(=O)C(c1ccccc1)C1CCCCC1 (configuration not stated) [Drofenine hydrochloride]
inactive: [1] 0.989 | [2] 1.01 | [3] 0.929 | [4] 1 | [5] 1.01 | [6] 1.03 | [7] 0.989 | [8] 0.943

Fc1ccc([C@@H]2CCNC[C@H]2COc2ccc3c(c2)OCO3)cc1 [Paroxetine hydrochloride]
inactive: [1] 0.995 | [2] 1 | [3] 0.94 | [4] 0.991 | [5] 0.997 | [6] 1.02 | [7] 0.998 | [8] 0.982

Cc1ccccc1OCC(O)CO (configuration not stated) [Mephenesin]
inactive: [1] 0.999 | [2] 1 | [3] 0.999 | [4] 0.994 | [5] 1.01 | [6] 1.01 | [7] 1 | [8] 1

CC1CCc2cc(F)cc3c(=O)c(C(=O)O)cn1c23 (configuration not stated) [Flumequine]
active: [1] 0.00993 | [2] 0.0348 | [3] 0.0549 | [4] 0.0304 | [7] 0.0214 | [8] 0.00721
inactive: [5] 0.801 | [6] 0.647

C[C@H]1O[C@H](O[C@H]2[C@H](O)[C@@H](O)[C@@H](O[C@@H]([C@H](O)[C@@H](O)C=O)[C@H](O)CO)O[C@@H]2CO)[C@H](O)[C@@H](O)[C@@H]1N[C@H]1C=C(CO)[C@@H](O)[C@H](O)[C@H]1O [Acarbose]
inactive: [1] 1.04 | [2] 0.995 | [3] 0.999 | [4] 1.01 | [5] 1.01 | [6] 0.884 | [7] 1.03 | [8] 1

CC(=O)[C@H]1CC[C@H]2[C@@H]3C=CC4=CC(=O)CC[C@@]4(C)[C@@H]3CC[C@]12C [Dydrogesterone]
inactive: [1] 1 | [2] 0.986 | [3] 0.99 | [4] 1.01 | [5] 1.02 | [6] 1.04 | [7] 1.01 | [8] 0.909

CC(C)(C)NC(=O)[C@H]1CC[C@H]2[C@@H]3CC[C@H]4NC(=O)C=C[C@]4(C)[C@H]3CC[C@]12C [Finasteride]
inactive: [1] 1.02 | [2] 1.02 | [3] 1.03 | [4] 1.01 | [5] 1.02 | [6] 1.04 | [7] 1.01 | [8] 0.895

CO[C@H]1/C=C/O[C@@]2(C)Oc3c(C)c(O)c4c(O)c(c(/C=N/N5CCN(C6CCCC6)CC5)c(O)c4c3C2=O)NC(=O)/C(C)=C\C=C\[C@H](C)[C@H](O)[C@@H](C)[C@@H](O)[C@@H](C)[C@H](OC(C)=O)[C@@H]1C [Rifapentine]
active: [1] 0.258 | [2] 0.588 | [4] 0.0449 | [5] 0.0203 | [6] 0.0164
inactive: [3] 1.03 | [7] 0.78 | [8] 0.716

O=c1[nH]c(=O)n([C@H]2C[C@H](O)[C@@H](CO)O2)cc1F [Floxuridine]
active: [1] 0.713 | [2] 0.729 | [3] 0.695 | [4] 0.44 | [5] 0.0504 | [6] 0.0573
inactive: [7] 0.815 | [8] 0.791
